Here are results for twelve compounds from PubChem BioAssay.

Test [1] in a line: resazurin metabolic signal in HepG2 cells – cell-based, resazurin fluorescence, 24 h, PK04 Diversity Set, profiling panel (AID 1172). Note: test concentration not given here. The note with it: HepG2 viability, higher = more signal.
Test [2] in a line: budding yeast growth changes without added modifier – OD600, strain BY4716, 24 h, basal condition, primary screen (AID 1173). The following applies: S. cerevisiae BY4716 growth, OD600, 24 h; higher = more signal, called active from +8 up or from −8 down.
Test [3] is described as follows: viability profiling in MM1S myeloma cells – cell-based, resazurin fluorescence, basal, 24 h, PK04 Diversity Set, profiling panel (AID 1174).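 Note: MM1S multiple myeloma cell line; test concentration not given here.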 The note with it: higher = more signal, called active from +8 up or from −8 down. For orientation: The colour change of resazurin is a common sign of viable cells or microbes.
The target of test [4] is Dihydroorotate dehydrogenase (quinone), mitochondrial (Plasmodium falciparum (isolate 3D7)) (UniProt Q08210). Nature of the test: inhibition of P. falciparum DHODH – biochemical, C-terminal His tag, absorbance 600 nm, primary screen (AID 1175).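 Note: recombinant parasite enzyme with a five histidine tag at its C terminus; test concentration not given here.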 The following applies: PfDHODH enzyme, DCIP absorbance 600 nm; higher = more signal, called active from +8 up or from −8 down.
Test [5] can be described thus: inhibition of PAO1 biofilm formation – strain PAO1, LB-PBS medium, absorbance 600 nm, primary screen (AID 1176). Note: test concentration not given here. The following applies: P. aeruginosa PAO1 growth/biofilm, A600, 12 h; higher = more signal.
Test [6] can be described thus: growth modulation of vineyard yeast isolate – strain RM11-1a, OD600, basal, 24 h, primary screen (AID 1177).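 Note: cultures grown under basal conditions with no added stressor; test concentration not given here.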 The note with it: S. cerevisiae RM11-1a growth, OD600, 24 h; higher = more signal, called active from +8 up or from −8 down.
Test [7] is described as follows: growth of efflux-deficient E. coli DRC39 – strain DRC39, OD650, 24 h, E. coli filamentation inducers, primary screen (AID 1178).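 Note: growth measured as culture turbidity by optical density at 650 nm; test concentration not given here.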 The note with it: E. coli DRC39 acrAB, higher = more signal, called active from +8 up or from −8 down.
The nature of test [8]: growth of efflux-deficient E. coli DRC39 – strain DRC39, OD650, 48 h, E. coli filamentation inducers, primary screen (AID 1179).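 Note: screen aims at cell division blockers that make cells filament.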 The following applies: E. coli DRC39 delta-acrAB growth, higher = more signal, called active from +8 up or from −8 down.
Test [9] can be described thus: viability profiling in RPMI8226 myeloma cells – cell-based, resazurin fluorescence, basal, 24 h, PK04 Diversity Set, profiling panel (AID 1180).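 Note: RPMI8826 multiple myeloma cell line at 5000 cells per well; test concentration not given here.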 The following applies: higher = more signal.
The target in test [10] is E3 ubiquitin-protein ligase XIAP (Homo sapiens) (UniProt P98170). Kind of test: small molecules binding XIAP protein – biophysical, small-molecule microarray, fluorescence 635 nm, primary screen (AID 1181).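 Note: score merges 667 nm emission and signal to noise over triplicate slides.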 The note with it: higher = more signal.

The source made the active and inactive calls. Unless noted, the rule behind the calls is not given here.

Sequence of E3 ubiquitin-protein ligase XIAP (Homo sapiens) (P98170 whole entry, looked up): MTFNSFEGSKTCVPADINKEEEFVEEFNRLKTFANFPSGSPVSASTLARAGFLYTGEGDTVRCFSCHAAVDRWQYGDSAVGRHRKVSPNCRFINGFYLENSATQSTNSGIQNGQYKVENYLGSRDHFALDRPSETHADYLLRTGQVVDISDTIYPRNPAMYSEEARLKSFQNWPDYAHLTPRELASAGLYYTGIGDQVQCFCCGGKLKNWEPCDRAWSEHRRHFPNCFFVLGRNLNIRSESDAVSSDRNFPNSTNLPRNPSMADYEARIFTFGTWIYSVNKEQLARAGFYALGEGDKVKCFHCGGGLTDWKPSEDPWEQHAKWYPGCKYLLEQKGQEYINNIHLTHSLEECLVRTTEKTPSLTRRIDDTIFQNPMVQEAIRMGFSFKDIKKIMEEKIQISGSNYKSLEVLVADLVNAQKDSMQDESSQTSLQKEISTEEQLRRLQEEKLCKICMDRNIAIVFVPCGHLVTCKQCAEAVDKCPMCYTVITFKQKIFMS
Sequence of Dihydroorotate dehydrogenase (quinone), mitochondrial (Plasmodium falciparum (isolate 3D7)) (Q08210 whole entry, looked up): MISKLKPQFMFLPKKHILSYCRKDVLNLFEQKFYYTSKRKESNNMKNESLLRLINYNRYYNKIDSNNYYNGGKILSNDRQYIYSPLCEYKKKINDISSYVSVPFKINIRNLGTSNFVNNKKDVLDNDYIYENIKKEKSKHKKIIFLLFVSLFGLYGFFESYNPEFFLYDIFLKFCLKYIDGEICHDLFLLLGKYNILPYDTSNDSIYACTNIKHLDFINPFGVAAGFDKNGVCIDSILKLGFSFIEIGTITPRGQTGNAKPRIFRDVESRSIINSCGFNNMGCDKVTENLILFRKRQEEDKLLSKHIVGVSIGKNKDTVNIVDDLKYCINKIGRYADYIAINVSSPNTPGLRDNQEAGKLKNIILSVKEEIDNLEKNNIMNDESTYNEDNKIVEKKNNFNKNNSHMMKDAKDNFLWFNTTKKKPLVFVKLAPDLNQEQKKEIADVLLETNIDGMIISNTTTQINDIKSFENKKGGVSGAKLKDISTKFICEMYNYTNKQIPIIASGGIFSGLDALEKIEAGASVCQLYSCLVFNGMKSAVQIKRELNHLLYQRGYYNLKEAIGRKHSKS

In the case of `CC(CO)N1C(=O)[C@@H]2C3C(=O)OCCC/C=C\[C@H]3OC23C=CCN(c2ccc4ccccc4c2)C(=O)[C@@H]13` (stereo not given in full), the z-score in [1] is -0.757; in test [2], -0.55 (inactive); in test [3], -0.208 (inactive); in [5] it was -0.456 (inactive); in test [6], 0.179 (inactive); in [7] it was 0.162 (inactive). In addition, the z-score in test [8] is 0.703 (inactive); in [9] it was -0.0216. For the same compound, the composite z-score in test [4] is 0.575 (inactive); in [10] it was -0.0989.

As to `C#CCNC(=O)[C@H](Cc1ccccc1)NC(=O)CCC(=O)O`, the z-score in [1] is -0.487; in test [2], -0.734 (inactive); in test [3] it was -0.135 (inactive); in test [5], 0.927 (inactive); in test [6] it was -0.051 (inactive); in test [7] it was -0.306 (inactive). Further, the z-score in test [8] is -0.125 (inactive); in [9], -1.28. In addition, the figures for the composite z-score in test [4] and in [10] were 0.139 (inactive) and -0.239, respectively.

For `O=C1OCC=C[C@H]2OC34C=CCN(c5ccc6ccccc6c5)C(=O)[C@H]3N(CCCCCCO)C(=O)[C@@H]4[C@@H]12` (stereo not given in full), the z-score is 0.551 in test [1]; -0.7 (inactive) in [2]; 0.645 (inactive) in [3]; -0.717 (inactive) in [5]; -0.472 (inactive) in test [6]; 0.841 (inactive) in test [7]. For the same compound, the figures for the z-score in test [8] and in test [9] were 0.982 (inactive) and 0.683, respectively. The results for the composite z-score in test [4] and in test [10] were -1.24 (inactive) and 0.086, respectively.

Turning to `COc1ccc([C@H]2C[C@H]3C(Br)=C[C@@H]2C(=O)[C@]32CO2)cc1`, the z-score in [1] was 0.158; in [2] it was -6.22 (inactive); in test [3], -0.0566 (inactive); in test [5], -0.647 (inactive); in test [6], 0.844 (inactive); in test [7], 1.75 (inactive). Besides, the z-score in test [8] is 0.406 (inactive); in [9], 0.869. Further, the composite z-score in test [4] was 1.03 (inactive); in test [10], -0.0292.

`CN(C)CCCCCCNC(=O)[C@@H]1C[C@@H]2C(=O)N[C@@H](CCCCN)C(=O)N2[C@@H]1c1cccc(OCCO)c1`: the z-score in test [1] is -0.205; in [2], -0.707 (inactive); in test [3], 0.364 (inactive); in test [5], 1.29 (inactive); in test [6], -2.27 (inactive); in test [7], 0.731 (inactive). For the same compound, the values for the z-score in test [8] and in test [9] were -0.199 (inactive) and 0.393, respectively. In addition, the composite z-score was -1.12 (inactive) in test [4] and 3.31 in test [10].

`C=CCOC(=O)[C@H]1[C@@H]2C(=O)O[C@@H](c3ccccc3)[C@@H](c3ccccc3)N2[C@@H](c2ccc(OCCOC(=O)[C@H]3C[C@H]4C(=O)N5CCC[C@H]5C(=O)N4[C@H]3c3ccc(O)cc3)cc2)[C@]12C(=O)Nc1ccc(I)cc12`: the z-score in test [1] is -0.495; in [2] it was -1.03 (inactive); in test [3], -0.941 (inactive); in test [5], 2.43 (inactive); in test [6], -0.632 (inactive); in test [7], -0.651 (inactive). The z-score in test [8] is -1.05 (inactive); in [9] it was -0.215. In addition, the figures for the composite z-score in test [4] and in test [10] were -1.73 (inactive) and 2.8, respectively.

On to `CN1C(=O)C2C=CC(C(O)c3ccc(I)cc3)N(N3CCCCC3)C2C1=O` (stereo not given), for which the z-score in [1] is -1.17; in test [2], -3.86 (inactive); in test [3], -2.13 (inactive); in [5], 0.338 (inactive); in [6], -0.0818 (inactive); in [7] it was -0.709 (inactive). Besides, the results for the z-score in test [8] and in test [9] were -1.11 (inactive) and -1.26, respectively. Also, the composite z-score is 0.0552 (inactive) in test [4] and 0.33 in [10].

As to `O=C1OCCC/C=C\[C@H]2OC34C=CCN(c5ccc6ccccc6c5)C(=O)[C@H]3N(CCCCCCO)C(=O)[C@@H]4C12` (stereo not given in full), the z-score was -0.156 in test [1]; -1.28 (inactive) in test [2]; 0.241 (inactive) in [3]; 0.481 (inactive) in [5]; -1.49 (inactive) in test [6]; 0.374 (inactive) in [7]. The z-score in test [8] is 1.01 (inactive); in test [9], 0.152. Besides, the composite z-score in [4] was -1.97 (inactive); in test [10], 0.115.

For the compound `O=C1C[C@]2(c3ccc([N+](=O)[O-])cc3)C(=O)N(CCN3CCOCC3)c3cc(CO)ccc3[C@H]2N1C1CCCCC1`, the z-score is -0.592 in [1]; -0.0979 (inactive) in [2]; -0.399 (inactive) in test [3]; 0.0993 (inactive) in test [5]; -0.974 (inactive) in test [6]; 1.06 (inactive) in [7]. The z-score in test [8] was 1.66 (inactive); in test [9], 0.186. The composite z-score in test [4] was -7.11 (inactive); in test [10] it was -0.16.

Turning to `Cc1ccc(S[C@]2(C(=O)NCC(C)C)CC(=O)N(Cc3cc(C(F)(F)F)cc(C(F)(F)F)c3)[C@@H]2c2ccc(CO)cc2I)cc1`, the z-score in test [1] is -0.0295; in test [2], -3.38 (inactive); in test [3] it was -2.99 (inactive); in test [5] it was -0.522 (inactive); in test [6], -1.19 (inactive); in test [7], -0.155 (inactive). For the same compound, the z-score is -0.586 (inactive) in test [8] and -2.27 in test [9]. In addition, the composite z-score in [4] was -0.83 (inactive); in test [10], -0.17.

As to `C=CCNC(=O)[C@@H]1[C@H]2C(=O)O[C@H](c3ccccc3)[C@H](c3ccccc3)N2[C@H](c2ccc(OCCO)cc2)[C@@]12C(=O)Nc1ccc(C#CCCO)cc12`, the z-score in test [1] is -0.13; in test [2], 1.02 (inactive); in [3], -0.185 (inactive); in test [5] it was 1.66 (inactive); in test [6] it was -0.114 (inactive); in test [7], -0.194 (inactive). The z-score in test [8] is 0.184 (inactive); in test [9] it was -0.114. Moreover, the composite z-score was -1.24 (inactive) in test [4] and -0.157 in [10].

Turning to `COCCCNC(=O)[C@@]1(Cc2ccccc2)N=C(c2ccc(OCCCO)cc2)O[C@H]1c1ccccc1`, the z-score is 0.625 in test [1]; -1.05 (inactive) in test [2]; -0.0938 (inactive) in test [3]; 0.19 (inactive) in test [5]; -0.82 (inactive) in test [6]; 0.385 (inactive) in test [7]. Besides, the z-score in test [8] is -0.456 (inactive); in test [9], 0.297. In addition, the composite z-score in test [4] was 0.282 (inactive); in test [10], -0.0376.
